This is a sample that favours compounds with a hit; in the whole collection about 19% have one here.
HT1080NT lethal: qHTS for induction of synthetic lethality in tumor cells producing 2HG: qHTS for the HT-1080-NT fibrosarcoma cell line | HT-1080-NT fibrosarcoma viability, CellTiter-Glo ATP luminescence, 48 h | Potency, µM (titrated, usually from 46.1 µM), actives largely listed as cytotoxic | hit rate 1.6% among 360,000;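 also: NT is the 2HG producing partner of a matched IDH1 knockdown line; nearly all actives have a fitted effect of over 55% in size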
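Luminescent CellTiter-Glo readout after 48 hours of compound exposure at 37 degrees C defined viability of HT-1080-NT cells. Activity was normalized to DMSO wells and cell-free media wells; concentration-response curves were fitted and assigned curve classes.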
KB-3-1 tox: qHTS assay for MDR1-selective chemotherapeutics: Primary screen using the parental adenocarcinoma cell KB-3-1. KB-3-1 viability, CellTiter-Glo ATP luminescence, 72 h. AID 1347075, 2019. hit rate 1.4% among 400,000. Potency, µM (highest dose often 46.1 µM), most hits filed as cytotoxic; also: nearly all actives have a fitted effect of over 60% in size
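Cytotoxicity measured as CellTiter-Glo luminescence after 72 h at 37 C. Compound titrations were pinned onto drug-naive KB-3-1 parental adenocarcinoma cells grown in DMEM with 10% FBS, and normalized data fitted to concentration-response curves.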
KB-V1 MDR tox: qHTS assay for MDR1-selective chemotherapeutics: Primary screen using the drug-selected MDR subline cells KB-V1. KB-V1 MDR cells viability, CellTiter-Glo, 72 h. Potency, µM (titrated, usually from 46.1 µM), most hits filed as cytotoxic. hit rate 3.4% among 400,000; also: nearly all actives have a fitted effect of over 60% in size
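Cells of the MDR subline KB-V1 are plated, dosed with compound at multiple concentrations, and incubated 72 h at 37 degrees C; CellTiter-Glo is then added and luminescence read after 10 min.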
DT40 TDP1 CPT: qHTS for Inhibitors of human tyrosyl-DNA phosphodiesterase 1 (TDP1): qHTS in cells in presence of CPT | chicken DT40 Tdp1-/-;hTDP1 cells + 20 nM CPT, ATP luminescence, 48 h | Potency, µM (top dose mostly 46.2 µM), usual class: inhibitors | hit rate 12% among 420,000; also: nearly all actives have a fitted effect of over 55% in size
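Cell growth measured by CellTiter-Glo luminescence after a minimum 48 h, 37 C compound exposure with 20 nM CPT in Tdp1-knockout DT40 cells stably expressing hTDP1, seeded 400/well; qHTS titration format.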
TDP1 cell noCPT: qHTS for Inhibitors of human tyrosyl-DNA phosphodiesterase 1 (TDP1): qHTS in cells in absence of CPT; DT40 Tdp1-/- hTDP1 cells, no CPT, ATP luminescence, 48 h; Potency, µM (titrated, usually from 46.2 µM), actives largely listed as inhibitors; hit rate 15% among 420,000; also: nearly all actives have a fitted effect of over 55% in size
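Compound effects on proliferation are scored in DT40 Tdp1-/-;hTDP1 cells in the absence of CPT. ATP levels (CellTiter-Glo luminescence) are recorded after a ≥48 hr, 37 °C incubation.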
HT1080 IDH1KD tx: qHTS for induction of synthetic lethality in tumor cells producing 2HG: qHTS for the HT-1080-IDH1KD cell line; HT-1080 IDH1 knockdown viability, ATP luminescence, 48 h; Potency, µM (titrated, usually from 46.1 µM), hits mostly cytotoxic; hit rate 2% among 360,000
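HT-1080-IDH1KD cells (IDH1 knocked down), 750/well in RPMI with 5% FBS, treated with compound 48 h at 37 degrees C. Viability by CellTiter-Glo luminescence, normalised to DMSO and no-cell wells; concentration-response curves classed.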
Of the large screens only hits and unclear results are named; the others gave an inactive call; ! = not confirmed by another sample. Calls follow the shape of the dose curve; as a rule, active = well fitted curve in the direction sought with a large enough effect; inconclusive = small, poorly fitted or top-dose-only effect, or another doubt; inactive = no such curve, though single readings can be large; an effect the other way counts as inactive or inconclusive.

CC1=NN(C(=O)COc2ccc(C)c(C)c2)C(O)(c2ccc(Cl)cc2)C1 (configuration not stated)	DT40 TDP1 CPT 13µM, TDP1 cell noCPT 14.6µM
COc1cc(C=O)ccc1O	none (no result: HT1080NT lethal, KB-3-1 tox, KB-V1 MDR tox, HT1080 IDH1KD tx)
O=S1(=O)c2ccccc2N(Cc2ccc(Cl)cc2F)c2ccccc21	DT40 TDP1 CPT inconclusive, TDP1 cell noCPT inconclusive (no result: HT1080NT lethal, HT1080 IDH1KD tx)
CCOc1ccc(C(O)(CCC(C)C)C(CN2CCOCC2)c2ccccc2)cc1 (configuration not stated)	HT1080NT lethal inconclusive, KB-V1 MDR tox inconclusive, DT40 TDP1 CPT inconclusive, TDP1 cell noCPT 20.6µM, HT1080 IDH1KD tx 18.4µM
C[C@@H]1CN([C@@H](C)CO)C(=O)CCCn2nncc2CO[C@H]1CN(C)Cc1ccc(Oc2ccccc2)cc1	DT40 TDP1 CPT inconclusive, TDP1 cell noCPT 16µM
COC(=O)CSc1ncnc2c1sc1nc3c(cc12)COC(C)(C)C3	HT1080NT lethal inconclusive, TDP1 cell noCPT inconclusive, HT1080 IDH1KD tx inconclusive
COc1cc(NC(=O)c2csc(N)n2)cc(C(=O)Nc2cccc(C(F)(F)F)c2)c1	HT1080NT lethal 16.4µM, KB-3-1 tox 5.8µM, KB-V1 MDR tox 7.31µM!, DT40 TDP1 CPT 4.61µM, TDP1 cell noCPT 2.91µM, HT1080 IDH1KD tx 20.6µM
COc1ncc(C2=CC(=O)CC(C)(C)C2)cn1	none
Cc1cc(SCc2ccccc2Cl)nc(=O)[nH]1	none
Cc1ccc(OCCCCn2c(CO)nc3ccccc32)cc1	DT40 TDP1 CPT 23µM, TDP1 cell noCPT inconclusive, HT1080 IDH1KD tx inconclusive
CCNC(=S)N1CCCC(c2nc3ccc(C)cc3[nH]2)C1 (configuration not stated)	TDP1 cell noCPT inconclusive
CCOC(=O)c1c(O)cc(C)cc1Nc1ccccc1	none
COc1ccc(-c2c([C@H]3[C@H]4C=CC[C@@H](C)[C@@H]4C(=O)N3Cc3ccccc3)ccc3ccccc23)cc1	HT1080NT lethal inconclusive, KB-3-1 tox inconclusive, DT40 TDP1 CPT 10.3µM, TDP1 cell noCPT 10.3µM, HT1080 IDH1KD tx inconclusive
Cc1cccc(N2CCN(C(=O)C3CCN(S(=O)(=O)N4CCOCC4)CC3)CC2C)c1 (configuration not stated)	DT40 TDP1 CPT 18.4µM, TDP1 cell noCPT 20.6µM
Cc1nc2ccccn2c(=O)c1NC(=O)c1ccc(C(F)(F)F)cc1	TDP1 cell noCPT inconclusive (no result: HT1080NT lethal, KB-3-1 tox, KB-V1 MDR tox, HT1080 IDH1KD tx)
CCOC(=O)N1CCN(C(=O)/C(=C/c2ccccc2OC)NC(=O)c2ccccc2)CC1	KB-V1 MDR tox 7.31µM
O=c1c(-c2ccc(Oc3ccccc3)cc2)[n+]([O-])c2ccccc2n1OCc1ccccn1	KB-3-1 tox inconclusive, KB-V1 MDR tox inconclusive, TDP1 cell noCPT inconclusive
CCOc1ccc(N(CC)S(=O)(=O)N2CCCC(C(=O)Nc3cc(Cl)ccc3C)C2)cc1 (configuration not stated)	DT40 TDP1 CPT 20.6µM, TDP1 cell noCPT 16.4µM (no result: HT1080NT lethal, HT1080 IDH1KD tx)
Cc1cc(OC(F)F)ccc1NC(=O)Nc1ccc([N+](=O)[O-])cc1	KB-3-1 tox inconclusive, KB-V1 MDR tox inconclusive, DT40 TDP1 CPT 15µM, TDP1 cell noCPT 18µM
Fc1ccc2[nH]c3c(NCc4ccco4)ncnc3c2c1	KB-3-1 tox inconclusive, DT40 TDP1 CPT 7.1µM, TDP1 cell noCPT 8.9µM (no result: HT1080NT lethal, HT1080 IDH1KD tx)
COc1ccc(C(=O)c2sc3nc(-c4ccccc4)ccc3c2N)cc1OC	DT40 TDP1 CPT 16.4µM, TDP1 cell noCPT 13µM
O=C(CN1C(=O)CCn2nc(-c3ccccc3)cc21)NCc1ccc(F)cc1	none (no result: HT1080NT lethal, HT1080 IDH1KD tx)
Cc1cccc(N2CCN(C(=O)C3CCN(S(=O)(=O)c4cccc5cccnc45)CC3)CC2C)c1 (configuration not stated)	DT40 TDP1 CPT 13µM, TDP1 cell noCPT 18.4µM
CCOc1cc2[nH]c(=S)n(Cc3ccc(C)o3)c(=O)c2cc1OCC	DT40 TDP1 CPT 29µM
CCN(CC)S(=O)(=O)c1cccc(-c2nnc(SCC(=O)c3cc(C)n(C4CC4)c3C)o2)c1	DT40 TDP1 CPT inconclusive, TDP1 cell noCPT 16µM
COc1ccccc1C1CCN(Cc2cccc3ccccc23)CC1	HT1080NT lethal inconclusive, KB-V1 MDR tox inconclusive, DT40 TDP1 CPT inconclusive, TDP1 cell noCPT 16.4µM, HT1080 IDH1KD tx inconclusive
CCOc1cc2[nH]c(=S)n(CCCOC)c(=O)c2cc1OCC	TDP1 cell noCPT inconclusive
CCCC(=O)N1CCN(c2nc3c(OC)ccc(Cl)c3s2)CC1	DT40 TDP1 CPT inconclusive
CN(C)S(=O)(=O)c1cccc(NC(=S)N/N=C/c2cccc(O)c2)c1	DT40 TDP1 CPT inconclusive
CCN(CC(=O)Nc1c(F)cccc1F)C(=O)CCc1nc2cc(S(=O)(=O)N(C)C)ccc2n1CC	none
CCOC(=O)c1c(SCC(=O)Nc2nc3ccc(C)cc3s2)nc(=O)[nH]c1C	KB-V1 MDR tox inconclusive (no result: HT1080NT lethal, HT1080 IDH1KD tx)
CCCc1ccc2oc(C(=O)N(C)Cc3cnccn3)c(C)c2c1	KB-3-1 tox inconclusive, KB-V1 MDR tox inconclusive, DT40 TDP1 CPT inconclusive, TDP1 cell noCPT inconclusive
COC(=O)C1=C(C)N(Cc2ccccc2)C(=S)N[C@H]1c1cccc(F)c1	DT40 TDP1 CPT inconclusive
COc1ccc(C(=O)N/C(=C\c2cccc3ccccc23)C(=O)N2CCN(C)CC2)cc1	DT40 TDP1 CPT inconclusive, TDP1 cell noCPT 18.4µM
Cc1ccc(C(=O)Nc2cccc(-c3nc(CNC(=O)[C@@H]4C[C@@H](C)NC(=S)N4)c(C)o3)c2)s1	TDP1 cell noCPT inconclusive (no result: HT1080NT lethal, KB-3-1 tox, KB-V1 MDR tox, HT1080 IDH1KD tx)
COc1ccc(-c2cc(C(F)(F)F)n3nc(C(=O)Nc4cc(C(F)(F)F)ccc4Cl)cc3n2)cc1OC	TDP1 cell noCPT inconclusive (no result: HT1080NT lethal, HT1080 IDH1KD tx)
O=C(/C(N=Nc1cccc(C(F)(F)F)c1)=C(/O)c1cccs1)C(F)(F)F	HT1080NT lethal inconclusive, KB-3-1 tox inconclusive, KB-V1 MDR tox inconclusive, DT40 TDP1 CPT inconclusive, TDP1 cell noCPT 21µM, HT1080 IDH1KD tx 21µM
Cn1cnnc1Sc1ccc(CN2CCOc3ccc(C4=CCCCC4)cc3C2)o1	TDP1 cell noCPT inconclusive (no result: HT1080NT lethal, KB-3-1 tox, KB-V1 MDR tox, HT1080 IDH1KD tx)
O=C(CN1C(=O)c2ccccc2C1=O)NC1CCS(=O)(=O)C1 (configuration not stated)	none
CCN(CC)C(=O)Cn1c(=O)n(Cc2ccc(C(=O)NCCCOC)cc2)c(=O)c2ccccc21	KB-V1 MDR tox inconclusive (no result: HT1080NT lethal, HT1080 IDH1KD tx)
